Bioassay records as filed in PubChem BioAssay.
12-LOX inh: Primary qHTS assay for inhibitors of human arachidonate 12S-lipoxygenase (ALOX12): Round 2; purified 12hLO, xylenol orange hydroperoxide absorbance; actives 1.1% (n = 580,000); Polyunsaturated fatty acid lipoxygenase ALOX12 (Homo sapiens), P18054; Potency, µM (series often up to 108 µM), for the others: at the highest dose activity change, negative = inhibition, usual class: inhibitors; AID 1671190, 2021
Target sequence (P18054 whole entry, looked up): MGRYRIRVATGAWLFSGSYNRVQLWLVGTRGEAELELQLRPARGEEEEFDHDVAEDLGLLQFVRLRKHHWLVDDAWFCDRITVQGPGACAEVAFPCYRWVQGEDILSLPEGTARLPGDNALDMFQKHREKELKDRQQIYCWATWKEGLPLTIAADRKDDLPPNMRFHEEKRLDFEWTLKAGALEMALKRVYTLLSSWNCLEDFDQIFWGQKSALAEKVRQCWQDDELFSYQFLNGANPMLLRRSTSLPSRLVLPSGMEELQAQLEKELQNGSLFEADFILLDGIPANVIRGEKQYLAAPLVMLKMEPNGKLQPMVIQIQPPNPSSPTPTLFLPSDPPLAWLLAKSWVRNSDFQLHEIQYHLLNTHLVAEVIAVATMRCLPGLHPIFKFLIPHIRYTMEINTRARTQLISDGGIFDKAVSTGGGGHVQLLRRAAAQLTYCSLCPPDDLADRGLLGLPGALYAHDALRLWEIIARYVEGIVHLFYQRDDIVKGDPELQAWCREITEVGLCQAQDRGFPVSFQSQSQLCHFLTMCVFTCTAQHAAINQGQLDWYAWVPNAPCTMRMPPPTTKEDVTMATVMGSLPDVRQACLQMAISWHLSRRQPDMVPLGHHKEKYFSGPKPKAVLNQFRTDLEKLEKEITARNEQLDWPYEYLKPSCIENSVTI
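Hydroperoxide product was detected by ferrous iron/xylenol orange as the 573 to 405 nm absorbance ratio. Arachidonic acid at 40 uM (final) was turned over for 30 min at room temperature by 150 nM human 12hLO, pH 7.0 Hepes buffer, after 15 min compound preincubation.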
ELG1 repair inh: qHTS screen for small molecules that inhibit ELG1-dependent DNA repair in human embryonic kidney (HEK293T) cells expressing luciferase-tagged ELG1. HEK293T ELG1-luciferase reporter, luminescence, 16 h; DNA damage induced by 5-fluorouridine. Potency, µM (top dose mostly 46.1 µM), inactives show top-dose activity change, negative = inhibition, hits mostly inhibitors. actives 2.3% (n = 330,000). AID 504467, 2011; note: nearly all actives have a fitted effect of over 55% in size
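Reporter activity after DNA damage by 5-fluorouridine is monitored. Compound-treated cells incubate 16 hr at 37 °C, then ONE-Glo is added for 30 min before luminescence reading.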
Gal4-VP16 FLuc: VP16 counterscreen qHTS for inhibitors of ROR gamma transcriptional activity. Drosophila S2 Gal4-VP16 UAS-luciferase, luminescence, 20 h. Potency, µM (highest dose often 53.6 µM), for the others: at the top dose activity, negative = inhibition, usual class: inhibitors. actives 3.5% (n = 310,000);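 note: Gal4-VP16 expression switched on by copper sulfate through the metallothionein promoter; nearly all actives have a fitted effect of over 50% in size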
TDP1 cell noCPT: qHTS for Inhibitors of human tyrosyl-DNA phosphodiesterase 1 (TDP1): qHTS in cells in absence of CPT | AID 686978, 2013 | DT40 Tdp1-/- hTDP1 cells, no CPT, ATP luminescence, 48 h | Potency, µM (highest dose often 46.2 µM), without a hit: top-dose activity change, negative = growth inhibition, hits mostly inhibitors | actives 15% (n = 420,000); note: nearly all actives have a fitted effect of over 55% in size
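Seeded 400 DT40-hTDP1 cells/well (vehicle DMSO, no 20 nM CPT); pinned compounds; ≥48 hr at 37 °C; CellTiter-Glo luminescence as viability measure.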
RORg inh: qHTS for inhibitors of ROR gamma transcriptional activity; Potency, µM (doses to about 53.6 µM), for the others: at the top dose activity change, negative = inhibition, hits mostly inhibitors; Nuclear receptor ROR-gamma (Mus musculus), P51450; AID 2551, 2010; actives 5.4% (n = 310,000); Drosophila S2 Gal4-RORgamma UAS-luciferase reporter, 20 h; note: nearly all actives have a fitted effect of over 60% in size
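Stable Schneider cell line, Gal4 DNA-binding domain fused to ROR gamma, UAS-luciferase. Cmpd 1 hr RT → CuSO4 700 uM final → 20 hr RT → luciferase reagent 10 min → luminescence.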
TDP1 cell CPT: qHTS for Inhibitors of human tyrosyl-DNA phosphodiesterase 1 (TDP1): qHTS in cells in presence of CPT; chicken DT40 Tdp1-/-;hTDP1 cells + 20 nM CPT, ATP luminescence, 48 h; actives 12% (n = 420,000); Potency, µM (doses to about 46.2 µM), for inactives: at the top dose activity change, negative = growth inhibition, most hits filed as inhibitors; note: nearly all actives have a fitted effect of over 55% in size
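Cell growth measured by CellTiter-Glo luminescence after a minimum 48 h, 37 C compound exposure with 20 nM CPT in Tdp1-knockout DT40 cells stably expressing hTDP1, seeded 400/well; qHTS titration format.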
* hit, by the source's call; u = inconclusive; x = no result given; [ ] = another dose, or the depositor's remark. Compounds with a hit are over-represented: about 15% of the library has one in this group of screens. Calls come from the whole dose curve; as a rule, active = well fitted curve in the direction sought with a large enough effect; inconclusive = small, poorly fitted or top-dose-only effect, or another doubt; inactive = no such curve, though single readings can be large; an effect the other way counts as inactive or inconclusive. % is set by controls: 0 for no effect and ±100 for the full control effect; potency is the fitted concentration of half-maximal effect.

SMILES	12-LOX inh	ELG1 repair inh	Gal4-VP16 FLuc	TDP1 cell noCPT	RORg inh	TDP1 cell CPT
CCC(=O)N1CCN(c2ccc(OC)cc2[N+](=O)[O-])CC1	-13%	-1%	6%	-19%	-13%	-6%
O=C(CSc1nc2ccccc2c(=O)[nH]1)Nc1ccc([N+](=O)[O-])cc1	-20%	18µM*	x	u	x	u
O=C(N/N=C/C(Cl)=C\c1ccccc1)c1cccs1	46%	u	3%	9.2µM*	24%	u
Cc1cc(C(=O)OCC(=O)Nc2cccc(C)c2C)c2ccccc2n1	42%	x	x	x	x	x
COCCNC(=O)c1cc2c(c(-c3cccc(C#Cc4ccc(OC)c(OC)c4)c3)n1)[C@H](CCO)N(S(=O)C(C)(C)C)C2 (stereo partly drawn)	-26%	x	x	u	x	u
COc1cccc(/C(C)=N/NC(=O)c2ccc(N(C)C)cc2)c1	1%	u	3%	u	u	-4%
CCOC(=O)c1c(NC(=O)CSc2ncccn2)sc2c1CC(C)(C)NC2(C)C	9%	-24%	14%	-2%	-33%	-2%
O=C(Cc1cccc(F)c1)N1CCC2(CC1)NCCc1c2[nH]c2ccccc12	1%	x	x	x	x	x
O=C(NCc1ccccc1)c1csc(-c2cccnc2)n1	33%	5.8µM*	4%	5.8µM*	18%	u
COC(=O)Cn1cc(/C=C2/SC(=O)N(C(C)C)C2=O)c2ccccc21	-21%	x	x	x	x	x
CCN(CC)C(=O)c1ccc2oc(CN3CCN(C(=O)Nc4ccc(C)c(F)c4)CC3)nc2c1	13%	x	x	x	x	x
C/C(=N\NC(=O)c1nn(C)c(C)c1Br)c1cccc(NC(=O)c2ccc(F)cc2)c1	13%	u	-13%	16µM*	-2%	u
CC1=C(C(=O)NCc2cccc(F)c2)C2(CCCCC2)OC1=O	0%	x	x	-14%	x	-25%
Cc1cc(C)c2c(=O)n(CC(=O)NCCCN3CCOCC3)sc2n1	x	22%	5µM*	6.5µM*	4µM*	4.1µM*
COc1ccc(CNC(=O)c2ncoc2-c2cccc(Cl)c2)cc1OC	-41%	x	x	x	x	x
COc1ccc(C(=O)NC(=S)N2CCN(c3ccccc3OC)CC2)cc1	6%	u	u	u	2µM*	u
Cc1cc(C)nc(NC2=NCC(=O)N2c2ccc(Cl)cc2Cl)n1	35%	x	x	x	x	x
O=C(Nc1nc(-c2cc3ccccc3oc2=O)cs1)c1ccccc1	11%	x	x	x	x	x
Cc1ccc(CN(Cc2ccco2)c2cnc(S(C)(=O)=O)nc2C(=O)Nc2ccc(Br)cc2)o1	-21%	x	x	u	x	18µM*
CCOC(=O)C1=C(C)NC(=S)NC1c1cccc(O)c1 (stereo not drawn)	u	x	0%	u	-16%	-68%
Cc1ccc(N(Cc2ccccc2)C(=O)c2cc(S(=O)(=O)N3CCOCC3)ccc2C)cc1	-8%	-14%	x	13µM*	x	21µM*
CC12CCC(C(=O)N(CSC(=S)N/N=C\c3ccccc3)C1=O)C2(C)C (stereo not drawn)	0%	-4%	1.6µM*	4.6µM*	1.1µM*	5.8µM*
COc1cccc(NC(=O)c2sc3nc(N4CCOCC4)c4c(c3c2N)CC(C)(C)OC4)c1	-16%	x	x	6.5µM*	x	5.8µM*
O=C(CSC1=Nc2ccccc2C2CC=NN12)Nc1ccc(F)cc1Cl (stereo not drawn)	22%	10%	15%	u	-28%	u
CCCCN(C(=O)c1ccccc1Br)C(c1ccc(OC)cc1)c1nc2ccccc2[nH]1 (stereo not drawn)	u	x	x	u	x	16µM*
SMILES	12-LOX inh	ELG1 repair inh	Gal4-VP16 FLuc	TDP1 cell noCPT	RORg inh	TDP1 cell CPT
S=C(Nc1ccc(Br)cc1Cl)NN1CCOCC1	-24%	1%	18µM*	-11%	3.5µM*	2%
CO/N=C/NC(=O)N1OC[C@@H]2COc3ccc4ccccc4c3[C@@H]21	0%	-1%	2%	-5%	13%	-2%
CNC(=O)COC(=O)c1cc(-c2ccco2)nc2ccccc12	u	5%	0%	u	-24%	15µM*
Cc1ccsc1CCN1C(=O)N(c2ccccc2)C(=O)C1CC(=O)Nc1ccc(Cl)cc1 (stereo not drawn)	u	x	x	u	x	26µM*
COc1cc(C(=O)C(=O)N2CCC(Cc3ccccc3)CC2)cc2ccccc12	-11%	x	x	23µM*	x	16µM*
COc1ccc(CNC(=O)C/C(C)=N/NC(=O)c2ccc([N+](=O)[O-])cc2Cl)cc1	-4%	4%	2%	-14%	-18%	6%
Cc1ccc(-c2ccc(CN3C(C(C)C)C(=O)N(Cc4cn(Cc5ccco5)nn4)CCS3(=O)=O)cc2)cc1 (stereo not drawn)	45µM*	x	x	18µM*	x	18µM*
COC(=O)c1cccc(NC(=O)c2ccc3c(c2)N(C)C2CCCCCN2C3=O)c1 (stereo not drawn)	35%	x	x	x	x	x
COc1ccccc1-c1cc(C(=O)N2CCN(c3ccccc3OC)CC2)no1	8%	-13%	-8%	u	8%	18µM*
O=[N+]([O-])c1cccc(/C=C/C=N/Nc2nc(N3CCCCC3)nc(N3CCCCC3)n2)c1	9%	-2%	-1%	u	7.9µM*	-25%
O=C(Cn1nc2c(cc1=O)CCCC2)NCCc1ccco1	7%	x	x	x	x	x
COc1cccc(/C=N\NC(=O)c2ccc(C)nc2)c1	-2%	u	8%	0%	u	4%
N#Cc1ccsc1NC(=O)COC(=O)c1ccc(Br)o1	-8%	u	x	5%	x	-1%
COc1cccc(OC)c1C(=O)NC(=S)Nc1ccc2c(c1)Cc1ccccc1-2	-3%	10%	3%	u	u	u
Cn1cnc([N+](=O)[O-])c1Sc1ncn[nH]1	-4%	9%	-16%	16µM*	-20%	18µM*
CC(C)Oc1cccc(C(=O)NC(=S)Nc2cccnc2)c1	-29%	u	-85%	-23%	u	5%
O=C(NCc1ccccc1)Nc1c(NC2CCCC2)c2ccccc2oc1=O	1%	x	x	x	x	x
CCn1ccc(C(=O)N2CCC(F)(c3nc(-c4ccncc4)no3)CC2)n1	94%	x	x	x	x	x
Cn1cc(CCNC(=O)c2ccc3nc(Cc4ccccc4F)oc3c2)cn1	20%	u	2%	-24%	-22%	u
